Data reported in PubChem BioAssay AID1851 (National Center for Advancing Translational Sciences (NCATS), 2009).
Values joined by “and” are separate entries in the source; they are usually repeats but may differ in a detail not shown here. Equal entries are not always repeated. The campaign covered roughly 16,000 compounds. About 5,700 (36%) were called active. Roughly 24% stayed inconclusive and do not appear here. This is one part of the list. A number with no mark means an inactive call. Calls follow the shape of the dose curve; as a rule, active = well fitted curve in the direction sought with a large enough effect; inconclusive = small, poorly fitted or top-dose-only effect, or effect the other way; inactive = no such curve, though single readings can be large or run the other way.
% is scaled to controls: 0 for no effect and ±100 for the full control effect.

Each compound was assayed against Cytochrome P450 1A2 (Homo sapiens) (UniProt P05177) (assay: Cytochrome panel assay with activity outcomes). Settings: recombinant CYP, pro-luciferin dealkylation, luminescence, p450-cyp1a2; series mostly up to 57.1 µM.
Sequence of Cytochrome P450 1A2 (Homo sapiens) (P05177 whole entry, looked up): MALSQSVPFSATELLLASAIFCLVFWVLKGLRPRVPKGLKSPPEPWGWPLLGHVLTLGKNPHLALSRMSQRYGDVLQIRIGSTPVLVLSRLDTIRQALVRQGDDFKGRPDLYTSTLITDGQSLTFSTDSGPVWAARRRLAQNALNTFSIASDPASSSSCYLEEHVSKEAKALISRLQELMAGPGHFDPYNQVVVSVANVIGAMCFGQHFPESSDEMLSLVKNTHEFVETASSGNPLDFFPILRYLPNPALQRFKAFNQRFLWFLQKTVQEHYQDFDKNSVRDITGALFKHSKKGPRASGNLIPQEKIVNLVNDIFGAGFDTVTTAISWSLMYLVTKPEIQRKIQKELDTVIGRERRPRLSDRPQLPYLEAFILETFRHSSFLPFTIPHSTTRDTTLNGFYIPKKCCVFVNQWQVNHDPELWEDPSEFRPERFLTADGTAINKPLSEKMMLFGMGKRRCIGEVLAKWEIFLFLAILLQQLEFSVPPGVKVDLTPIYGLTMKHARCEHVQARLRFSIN
`CCn1c(SCC(=O)NC2CCCCC2)nnc1-c1cc2cccc(OC)c2o1` was tested, and the AC50 was 8.91 µM (active).
With `N#CCCn1c(=O)c(-c2cccc(C#N)c2)nc2cnc(Oc3cccc(Cl)c3)nc21` the AC50 was “inactive”.
With `C=CCn1c(=O)c(C(=O)NCCN(CC)CC)c(O)c2ccccc21` the AC50 was 1.41 µM (active).
For `O=S(=O)(c1ccccc1)N1N=C(c2cccs2)CC1c1ccc(Br)cc1` (configuration not stated), the AC50 was “inactive”.
For `CN(c1ccc(C(=O)NCc2ccccn2)cc1)S(C)(=O)=O`, the AC50 was “inactive”.
`CC(=O)Nc1cc(S(=O)(=O)Nc2ccccc2)c(C)cc1C` was tested, and the AC50 was “inactive”.
With `COc1ccc(CNC(=O)c2csc(Cc3ccc(Cl)cc3)n2)cc1` the AC50 was 0.891 µM (active).
`Oc1c([C@H](Nc2ccccn2)c2ccccc2)ccc2cccnc12` gave an activity, negative = inhibition of -21.9% [at 2.29 µM].
With `Cc1cccc(OCCSCc2nc3ccccc3[nH]2)c1` the AC50 was 2.24 µM (active).
`COc1cccc(-c2nc(N(C)C)c3ccccc3n2)c1` was tested, and the AC50 was 0.251 µM (active).
For `O=C(O)c1ccc(CNCc2ccccc2)cc1`, the activity, negative = inhibition was -10.8% [at 11.4 µM].
For `C=C(C)COc1ccc(-c2n[nH]c(C)c2-c2ccc(OC)cc2)c(O)c1`, the AC50 was 14.1 µM (active).
With `C/C(=C\C(=O)c1ccc(Br)cc1)NCc1ccc2c(c1)OCO2` the AC50 was 1.41 µM (active).
In the case of `CCC(C)Nc1c([N+](=O)[O-])cc(C)cc1[N+](=O)[O-]` (configuration not stated), the AC50 is reported as 1.78 µM (active).
`COC(=O)c1c(NC(=O)Cn2cc([N+](=O)[O-])cn2)sc2c1CCC2` was tested, and the AC50 was 1.26 µM (active).
For `COc1cccc(Nc2ncc3ncc(=O)n(CCC#N)c3n2)c1`, the AC50 was 1 µM (active).
`Cc1ccc(OCC(=O)NNC(=O)CCC(=O)NCc2ccccc2)cc1` was tested, and the AC50 was “inactive”.
In the case of `C[C@@H](c1ccccc1)N1C(=O)[C@H]2[C@H]3[C@H](O)[C@H](O)C/C(=N/OC[C@@H](O)COCc4ccco4)[C@H]3CC[C@@H]2C1=O`, the activity, negative = inhibition is reported as -3.98% [at 11.4 µM].
In the case of `C=CCN1C(=CCO)[C@H]2C[C@H]3[C@@H]1CC[C@@]31c3ccccc3N3C=C4[C@@H]5N(/C=C/2[C@H]31)c1ccccc1[C@]51CC[C@H]2[C@H]1C[C@@H]4/C(=C/CO)N2CC=C`, the AC50 is reported as “inactive”.
In the case of `Cc1ccc2nc(Cc3ccc(N)cc3)[nH]c2c1`, the AC50 is reported as 3.98 µM (active).
For `CNC(=O)/C=C1\NC(C)(C)Cc2c1ccc1ccccc21`, the AC50 was 6.31 µM (active).
`Cn1c(C(F)(F)F)nc2c(=O)oc3ccccc3c21` was tested, and the AC50 was 0.158 µM (active).
In the case of `CC(C/C=N/NC(=O)COc1cc(Cl)ccc1Cl)c1ccccc1` (configuration not stated), the AC50 is reported as 0.562 µM (active).
For `Cc1c(CCC(C)C)c(-n2ccnc2C)n2c(nc3ccccc32)c1C#N`, the AC50 was “inactive”.
With `COCCCNC(=O)CCC(=O)Nc1ccc2nc(N3CCOCC3)cc(C)c2c1` the AC50 was “inactive”.
In the case of `COC(=O)[C@@]1(Cc2ccccc2)[C@H]2c3cc(C(=O)N4CCCC4)n(Cc4ccc(OC)c(OC)c4)c3C[C@H]2CN1C(=O)c1ccccc1`, the AC50 is reported as “inactive”.
`CO[C@@H]1COC(=O)C/C=C\[C@H](C)[C@@H](NS(=O)(=O)c2ccc(C)cc2)COC(=O)C/C=C\[C@@H]1C` was tested, and the activity, negative = inhibition was -5.33% [at 11.4 µM] and -2.04% [at 11.4 µM].
With `CC(=O)NNc1cccc(Cl)n1` the AC50 was “inactive”.
For `Cc1ccccc1-c1nc(N(C)C)c2ccccc2n1`, the AC50 was 0.631 µM (active).
With `C[C@H](N)CCCC(C)(C)O` the AC50 was “inactive”.
For `c1ccc(N2CCN(CCCOc3ccc4c(c3)OCO4)CC2)cc1`, the AC50 was 12.6 µM (active).
For `O=C(CSCc1cccc(Br)c1)N/N=C/c1ccc2c(c1)OCO2`, the AC50 was 2.51 µM (active).
`O=C(NNc1nc2ccccc2s1)C1CC1` was tested, and the AC50 was 20 µM (active).
With `Cc1nc(N/N=C/c2ccccc2)nc(N(C)c2ccccc2)c1[N+](=O)[O-]` the AC50 was 1.58 µM (active).
In the case of `O=C(Nc1cccc(F)c1)N1CCC2(CC1)CCN(C(=O)c1csnn1)CC2`, the AC50 is reported as “inactive”.
For `O=C(CN1CCN(S(=O)(=O)c2ccc(F)cc2)CC1)Nc1ccc(Cl)c(C(F)(F)F)c1`, the AC50 was “inactive”.
`CC(C)(C)NC[C@H](O)COc1cccc2[nH]c(=O)[nH]c12` was tested, and the AC50 was “inactive”.
`Cc1ccc(NC(=O)/C(=C\c2cccc([N+](=O)[O-])c2)NC(=O)c2cccs2)cc1` was tested, and the AC50 was “inactive”.
For `COc1ccc2[nH]cc(CCNc3ncncc3-c3ccc(N(C)C)cc3)c2c1`, the AC50 was 0.251 µM (active).
For `OC[C@@H]1O[C@@H](n2cnc3c(NC4CCCCC4)ncnc32)[C@@H](O)[C@H]1O`, the AC50 was “inactive”.
For `CCCOc1ccc(-c2nc(N)n[nH]2)cc1`, the AC50 was 15.8 µM (active).
With `NC(=O)c1cc[n+](CC2=C(C(=O)O)N3C(=O)[C@@H](NC(=O)[C@H](c4ccccc4)S(=O)(=O)[O-])[C@@H]3SC2)cc1` the AC50 was “inactive”.
`Cc1cccc(N=C2NN=C(c3ccc4c(c3)OCCO4)CS2)c1` was tested, and the AC50 was 14.1 µM (active).
With `COc1cccc([C@@H]2Oc3ccc(OC)cc3/C(=N/O[C@@H](C)c3cn([C@H]4COC[C@H]4O)nn3)[C@@H]2O)c1` the activity, negative = inhibition was 8.26% [at 11.4 µM].
With `COc1ccc(-c2nnc(-c3ccc(OCC(C)C)cc3)o2)cc1` the AC50 was “inactive”.
For `CN1CCC2(CC1)CCN(S(=O)(=O)c1ccccc1)CC2`, the AC50 was “inactive”.
`O=C(O)c1nc(-c2ccccc2)[nH]c1C(=O)O` was tested, and the AC50 was 1 µM (active).
For `CN(C)CCOC(=O)[C@@H](c1ccccc1)C1(O)CCCC1`, the AC50 was “inactive”.
With `COc1ccc2cc(C)c3nnc(SCC(=O)Nc4nc(-c5ccccc5)cs4)n3c2c1` the AC50 was “inactive”.
In the case of `COc1ccccc1CNc1ncnc2ccc(-c3cccnc3)cc12`, the AC50 is reported as 0.316 µM (active).
With `COc1ccc(Nc2nnc(-c3ccc(N4CCOCC4)c([N+](=O)[O-])c3)c3ccccc23)cc1` the AC50 was “inactive”.
In the case of `Cn1c(N)c(N=Nc2ccc(S(N)(=O)=O)cc2)c(=O)n(C)c1=O`, the activity, negative = inhibition is reported as -12.8% [at 2.29 µM].
With `Cc1ccc(C(=O)N/N=C/c2cc(C)n(-c3ccc(Br)cc3)c2C)cc1[N+](=O)[O-]` the AC50 was “inactive”.
With `COc1ccc(C(=O)c2ccccc2)c(O)c1` the AC50 was 1.58 µM (active).
In the case of `C=CCOc1ccc2cccc(/C=N/NC(=O)c3cc4cc([N+](=O)[O-])ccc4s3)c2c1`, the AC50 is reported as 2.24 µM (active).
In the case of `C1COC(NC(C2CC2)C2CC2)=N1`, the AC50 is reported as “inactive”.
In the case of `CCCc1cc(=O)oc2c(CN3CCOCC3)c(O)ccc12`, the AC50 is reported as 14.1 µM (active).
`COc1ccccc1-c1nccc(NCc2cccnc2)n1` was tested, and the AC50 was 0.2 µM (active).
`c1ccc(-n2ncc3c2ncn2cnnc32)cc1` was tested, and the AC50 was 6.31 µM (active).
`CCCNS(=O)(=O)c1ccc(OCC(=O)OC)cc1` was tested, and the AC50 was “inactive”.
`CN=C(NC#N)NCCSC[C@H]1N=CN=C1C` was tested, and the AC50 was “inactive”.
`c1cncc(CNc2ncnc3ccc(-c4ccoc4)cc23)c1` was tested, and the AC50 was 0.316 µM (active).
In the case of `COCCN(C(=O)Nc1ccc(OC)cc1OC)C1CCN(C(C)=O)CC1`, the AC50 is reported as “inactive”.
Compound `N[C@H](C(=O)O)[C@@H](O)c1cnc[nH]1` has an activity, negative = inhibition of -2.61% [at 11.4 µM].
In the case of `COc1ccc(-c2cc(-c3c(O)c(OC)c4occc4c3OC)[nH]n2)cc1OC`, the AC50 is reported as 6.31 µM (active).
For `Clc1ccccc1CSc1nnc(/C=C/c2ccccc2)o1`, the AC50 was 1.26 µM (active).
With `CCC1=C(C)CN(C(=O)NCCc2ccc(S(=O)(=O)NC(=O)NC3CCC(C)CC3)cc2)C1=O` (configuration not stated) the AC50 was “inactive”.
In the case of `N[C@@H](CO)C(=O)O`, the AC50 is reported as “inactive”.
In the case of `Cn1c(=O)[nH]c(=O)c2c1nc(CN1CCOCC1)n2CCCO`, the AC50 is reported as “inactive”.
For `CCCCCC(=O)N1CCCC(c2nc(-c3ccc(OC)cc3)no2)C1` (configuration not stated), the AC50 was 3.16 µM (active).
In the case of `CCOc1ccc(Cl)cc1CNCCNCC(C)O` (configuration not stated), the AC50 is reported as 12.6 µM (active).
With `CCc1nn(C)c(-c2n[nH]c(=S)n2N)c1Cl` the AC50 was “inactive”.
With `COc1ccc([N+](=O)[O-])cc1NC1C2CC3CC(C2)CC1C3` (configuration not stated) the AC50 was “inactive”.
With `FC(F)(F)c1nnc2c(Sc3ccc(Cl)cc3)nc3ccccc3n12` the AC50 was 0.1 µM (active).
With `Cc1nc(CN2CCCCC2)c(O)c(=O)[nH]1` the activity, negative = inhibition was -7.06% [at 11.4 µM].
`COc1cnc(NS(=O)(=O)c2ccc(N)cc2)nc1` showed an activity, negative = inhibition of -7.79% [at 25.6 µM].
For `O=C(Cc1ccc(Cl)cc1)Nc1cccc(-c2nnc(-c3ccco3)o2)c1`, the AC50 was “inactive”.
With `NC(=O)CN1CCOCCOCCOCCOCCOCC1` the AC50 was “inactive”.
`COc1ccccc1C(=O)NCCn1cc(SCC(=O)Nc2nnc(C)s2)c2ccccc21` was tested, and the AC50 was 12.6 µM (active).
In the case of `Cc1nc2cnc(N3CCN(C)CC3)nc2n(CCc2ccccc2)c1=O`, the AC50 is reported as 10 µM (active).
In the case of `O=C(CSCc1c(F)cccc1Cl)NCC1CCCO1` (configuration not stated), the AC50 is reported as 15.8 µM (active).
For `CN1CCN(c2nc3c(c(=O)n(C)c(=O)n3C)n2C)CC1`, the activity, negative = inhibition was -16.8% [at 2.29 µM].
For `CCN1CCCC1CNC(=O)C(=O)Nc1ccc(OC)cc1` (configuration not stated), the AC50 was “inactive”.
With `O=C1CCCN1CC(O)CS(=O)(=O)c1ccccc1` (configuration not stated) the AC50 was “inactive”.
With `CN(C)C(=O)c1ccc(-n2nc(C(F)(F)F)c3c2CCCC3)cc1` the AC50 was 22.4 µM (active).
In the case of `O=C(NCc1cccnc1)/C(=C/c1ccc(-c2cccc(Cl)c2)o1)S(=O)(=O)c1ccccc1`, the AC50 is reported as 25.1 µM (active).
Work on `O=C1CC[C@H](NC(=O)c2ccccc2)C(=O)N1` yielded an activity, negative = inhibition of -20.9% [at 11.4 µM].
For `Cc1ccccc1OCC(=O)OC1CCN(C)CC1`, the AC50 was “inactive”.
Work on `O=C(O)c1cccc2cccc(-c3cccc4cccc(C(=O)O)c34)c12` yielded an activity, negative = inhibition of -12.3% [at 2.29 µM].
`CCc1noc(N)c1C(=O)Nc1ccc(F)c(Cl)c1` was tested, and the AC50 was 4.47 µM (active).
In the case of `Cc1cc(C=O)c(C)n1-c1ccc(N2CCCCC2)c([N+](=O)[O-])c1`, the AC50 is reported as 14.1 µM (active).
In the case of `Cc1cc(OCCn2cc(/C(N)=N/O)c3ccccc32)ccc1Cl`, the AC50 is reported as 2 µM (active).
With `Cc1ccc2ccccc2c1CSc1nc(N)nc2c1ncn2CC(C)C` the activity, negative = inhibition was -20.8% [at 2.29 µM].
With `CCCC(=O)Nc1ccc(C(=O)NNC(=S)NC(=O)c2cccs2)cc1` the AC50 was “inactive”.
`C[C@@H]1CCCN(CP(=O)(c2ccccc2)c2ccccc2)C1` was tested, and the activity, negative = inhibition was -3.49% [at 11.4 µM].
For `CCn1c(C)[n+](CCCS(=O)(=O)[O-])c2cc(Cl)c(Cl)cc21`, the AC50 was “inactive”.
In the case of `COc1cccc(Cn2c(=O)cnc3cnc(N(C)C)nc32)c1`, the AC50 is reported as 6.31 µM (active).
